High-throughput results: PubChem BioAssay, National Center for Advancing Translational Sciences (NCATS)
HPGD inh: blocks human HPGD enzyme activity. Potency, µM, actives largely listed as inhibitors. purified HPGD, NADH fluorescence kinetic, PGE2 substrate. P15428. 4.3% of 150,000 active; active = well fitted inhibition curve with a large enough effect, not every such curve was filed as active; inconclusive = small, poorly fitted or top-dose-only effect, or another doubt; inactive = no such curve, though single readings can be large or run the other way
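NADH formation kinetics: reaction with 30 uM PGE2 and 1 mM NAD+ (final), 20 nM enzyme, Tris-HCl pH 8 with Tween 20, after 15 min compound preincubation at room temperature. Fluorescence change, last versus first of five reads.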
ALDH1A1 inh: ALDH1A1 (human) enzyme inhibition | P00352 | Purified ALDH1A1, NADH fluorescence, propionaldehyde substrate | Potency, µM (doses to about 75.3 µM), hits mostly inhibitors | 7.3% of 220,000 active; active = well fitted inhibition curve with a large enough effect, not every such curve was filed as active; inconclusive = small, poorly fitted or top-dose-only effect, or another doubt; inactive = no such curve, though single readings can be large or run the other way
HTT cytoprotect: Huntington cell model cytoprotection by ATP luminescence; AID 1471; Potency, µM (titrated, usually from 56.4 µM), usual class: activators; 0.14% of 230,000 active; PC12 HTT-Q103 induced, cytoprotection, ATP luminescence, 40 h; also: nearly all actives have a fitted effect of over 45% in size
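Compounds added alongside 100 nM tebufenozide, which induces toxic Q103 huntingtin exon 1-GFP in stable PC12 cells; surviving cells quantified by luminescent ATP measurement. Medium: phenol red-free DMEM, 5% equine and 5% calf serum.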
CBFb RUNX1 block: CBF-beta/RUNX1 interaction disruption; Q01196+Q13951; Potency, µM (top dose mostly 59.8 µM), hits mostly inhibitors; AID 1477; AlphaScreen CBFb-His/RUNX1-biotin binding, biochemical; 230,000 tested, under 10 active
Target sequence (Q01196 whole entry, looked up): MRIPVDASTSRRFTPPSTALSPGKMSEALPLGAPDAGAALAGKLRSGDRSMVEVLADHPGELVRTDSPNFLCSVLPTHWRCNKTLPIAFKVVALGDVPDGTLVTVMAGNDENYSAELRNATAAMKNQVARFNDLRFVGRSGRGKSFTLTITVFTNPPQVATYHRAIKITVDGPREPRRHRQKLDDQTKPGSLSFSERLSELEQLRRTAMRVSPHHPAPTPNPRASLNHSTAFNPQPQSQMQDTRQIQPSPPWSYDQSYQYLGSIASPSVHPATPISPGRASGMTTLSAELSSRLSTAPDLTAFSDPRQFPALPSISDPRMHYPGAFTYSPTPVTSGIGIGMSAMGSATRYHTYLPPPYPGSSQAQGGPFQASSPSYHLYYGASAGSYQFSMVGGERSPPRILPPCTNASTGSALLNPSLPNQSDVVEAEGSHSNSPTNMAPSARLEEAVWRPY
Target sequence (Q13951 whole entry, looked up): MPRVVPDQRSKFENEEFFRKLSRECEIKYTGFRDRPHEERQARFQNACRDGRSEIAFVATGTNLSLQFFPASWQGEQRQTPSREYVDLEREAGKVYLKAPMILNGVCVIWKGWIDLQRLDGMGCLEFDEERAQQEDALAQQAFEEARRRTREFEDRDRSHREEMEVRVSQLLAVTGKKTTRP
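Compounds were screened at multiple concentrations against a preformed CBF-beta(His)/RUNX1(biotin) complex (30 nM of each) for 15 min at room temperature, followed by 90 min with nickel and streptavidin beads and AlphaScreen reading.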
HTT aggregate: mutant huntingtin aggregation inhibition. PC12 HttQ103-GFP aggregates, Acumen cytometry, 40 h. Potency, µM (series often up to 46.1 µM), usual class: inhibitors. 1.1% of 220,000 active. AID 1688; also: nearly all actives have a fitted effect of over 60% in size
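Steps: seed 1500 PC12 HTTQ103-GFP cells/well; add tebufenozide, 100 nM final; add compound titration; add ATPLite reagent; quantify GFP aggregates by laser scanning cytometry.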
PNC inhibitor: perinucleolar compartment assembly inhibition. PC3M PTB-GFP, PNC prevalence imaging, 16 h; active compounds read low. 3.1% of 140,000 active. activity change (PNC), negative = inhibition, % at 10 µM;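 active = readout at or below -70, meaning at least 70% loss of cells showing the perinucleolar compartment, a nuclear body marking cancer cells; inconclusive = readout between -30 and a set limit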
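PC3M cells stably expressing PTB-GFP, 750–1000 cells/well, treated 16 h at 37 °C with compound (23 nl of library stock), in duplicate. After paraformaldehyde fixation and Hoechst stain, imaged at 20x; PNC prevalence scored by image analysis.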
Large screens that a line does not name were inactive. A selection: hits, their analogues and other compounds. The true share with any hit is near 11%. Unless noted, calls follow the shape of the dose curve; as a rule, active = well fitted curve in the direction sought with a large enough effect; inconclusive = small, poorly fitted or top-dose-only effect, or another doubt; inactive = no such curve, though single readings can be large; an effect the other way counts as inactive or inconclusive.

COc1ccc(NC(=S)N2CCN(C(=O)C3CCCO3)CC2)c(OC)c1 (configuration not stated)	PNC inhibitor inconclusive
CC(C(=O)NC1CCCc2ccccc21)N1CCN(c2ccc(F)cc2)CC1 (configuration not stated)	none (no result: HPGD inh)
O=C(NNC(=O)C1CC2CCC1C2)c1sc2ccccc2c1Cl (configuration not stated)	ALDH1A1 inh 25µM
COc1ccc(-c2nc3c4ccccc4[nH]c(=O)n3n2)cc1	ALDH1A1 inh inconclusive
O=C1CC(SC2=NCCS2)C(=O)N1c1cccc(Cl)c1Cl (configuration not stated)	ALDH1A1 inh inconclusive (no result: HPGD inh, PNC inhibitor)
CN(C)c1nc(N)nc(CSc2n[nH]c(-c3ccccc3)n2)n1	HPGD inh 4µM
CN(C)Cc1ccccc1-c1cc(Nc2ccccc2)ncn1	none (no result: CBFb RUNX1 block, HTT aggregate, PNC inhibitor)
O=C(CN1C(=O)NC2(CCCCCC2)C1=O)N1CCN(S(=O)(=O)c2ccc(Cl)cc2)CC1	ALDH1A1 inh inconclusive
COc1ccccc1NS(=O)(=O)c1cccc(NC(=O)NCCCl)c1	none (no result: HPGD inh, ALDH1A1 inh, PNC inhibitor)
OC[C@@H]1O[C@@H](O)[C@H](O)[C@H](O)[C@@H]1O	none (no result: HPGD inh, ALDH1A1 inh, HTT cytoprotect, HTT aggregate, PNC inhibitor)
O=C(Nc1sc2c(c1C(=O)c1ccc(Cl)cc1)CCCC2)c1cccnc1	ALDH1A1 inh 20µM, CBFb RUNX1 block inconclusive
O=c1c2cc(Cl)ccc2[nH]c(=S)n1Cc1ccco1	ALDH1A1 inh 11µM
OC(COc1ccc(CNCCc2ccccc2F)cc1)CN1CCCCC1 (configuration not stated)	none (no result: HPGD inh, PNC inhibitor)
O=C(NNC(=O)c1sc2cccc(Cl)c2c1Cl)NC1CCCCC1	ALDH1A1 inh 3.55µM
Cc1ccc(NS(=O)(=O)c2ccc(Cl)c(NC(=S)NC(=O)C3CCCCC3)c2)cc1Cl	ALDH1A1 inh inconclusive, HTT aggregate inconclusive
Cc1c(C(=O)NCc2ccccc2)oc2ccc(S(=O)(=O)N3CCCC3)cc12	ALDH1A1 inh inconclusive
Oc1ccccc1C(=S)N1CCCCC1	HPGD inh 14.1µM, ALDH1A1 inh inconclusive
S=C(NCC1CCCO1)Nc1cc(Cl)c(Cl)cc1Cl (configuration not stated)	none (no result: HPGD inh, HTT cytoprotect, PNC inhibitor)
Cc1ccc(C)n1-c1ccc(N2CCOCC2)cc1	ALDH1A1 inh 7.08µM, HTT aggregate inconclusive
COc1ccc(-n2c(-c3ccc(Br)cc3)c[n+]3c2CCC3)cc1	HTT aggregate inconclusive (no result: HPGD inh, PNC inhibitor)
Cc1ccc(CSC2=NCCN2C(=O)c2ccc([N+](=O)[O-])cc2)cc1	ALDH1A1 inh 16µM (no result: HPGD inh, PNC inhibitor)
Cc1cc(C2=NNC(=NC3CCCCC3)SC2)c(C)n1-c1c(C)n(C)n(-c2ccccc2)c1=O	ALDH1A1 inh inconclusive, PNC inhibitor inconclusive
CC(C)(C)C(=O)[C@@H]1[C@@H]2C(=O)N(C3CCCCC3)C(=O)[C@@H]2[C@H]2c3ccccc3C=CN12	HPGD inh inconclusive, ALDH1A1 inh 20µM, PNC inhibitor inconclusive
O=C(O)c1cccc([N+](=O)[O-])c1	none (no result: HTT aggregate, PNC inhibitor)
CC(C)(C)NC(=O)C(c1ccncc1)N(Cc1cccs1)C(=O)c1csnn1 (configuration not stated)	none (no result: HPGD inh, ALDH1A1 inh, PNC inhibitor)
C=CCNC(=S)NNc1nc2c(c(=O)[nH]1)C1(CCCCC1)Cc1ccccc1-2	HPGD inh inconclusive, ALDH1A1 inh 13µM
CCC(C(=O)C(C)C(O)C(C)CCc1ccc(C)c(O)c1C(=O)O)C1OC(CC)(C2CC[C@@](O)(CC)C(C)O2)CC1C (some centres not stated)	none (no result: PNC inhibitor)
Cc1ccc(/C=C2/NC(=O)N(Cc3ccccc3F)C2=O)s1	ALDH1A1 inh inconclusive (no result: HPGD inh, PNC inhibitor)
O=C(Oc1ccc(Br)cc1)c1n[nH]c(=O)c2ccccc12	ALDH1A1 inh inconclusive (no result: HPGD inh, PNC inhibitor)
CCOC(=O)c1c(C)oc2ccc(OCC(N)=O)cc12	PNC inhibitor inconclusive
CCOC(=O)C(C(C)=O)=C1SC2CS(=O)(=O)CC2S1 (configuration not stated)	PNC inhibitor -126.9
Cc1c(Cl)cccc1NC(=O)Cn1cccc1	HPGD inh 18µM
CCc1c(C)sc(NC(=O)c2cc(C(C)C)on2)c1C#N	ALDH1A1 inh 18µM (no result: HPGD inh, PNC inhibitor)
Cn1c(=O)[nH]c(=O)c2c1nc(SCC(=O)O)n2CCc1ccccc1	HPGD inh 13µM, ALDH1A1 inh 6.3µM, PNC inhibitor inconclusive
CCC(=O)[C@]12O[C@@]3(C4C(=O)OCCC41)N(CC)C(C)=C(C(=O)OC)C(c1ccccc1)N3C2=O (some centres not stated)	none (no result: HPGD inh, HTT aggregate, PNC inhibitor)
CC(C)c1ccc(CNc2cc(N3CCCC3)ccc2[N+](=O)[O-])cc1	CBFb RUNX1 block inconclusive
O=C(C(Sc1ccccc1)c1ccc(Br)cc1)N1CCOCC1 (configuration not stated)	none
CCn1c(CNC(=O)c2cccs2)n[nH]c1=S	ALDH1A1 inh inconclusive, PNC inhibitor -109 (no result: HTT cytoprotect)
Cc1cccc(Cn2cnc3c(nnn3Cc3ccc(F)cc3)c2=O)c1	HPGD inh 14.1µM
O=[N+]([O-])c1ccc(Cl)c(/C=N/n2c(COc3ccccc3)n[nH]c2=S)c1	HPGD inh 8.91µM, ALDH1A1 inh 14.1µM (no result: HTT cytoprotect)
COCCOC(=O)c1c(C)oc2ccc(OCc3ccccc3)cc12	CBFb RUNX1 block inconclusive, PNC inhibitor -114 (no result: HTT cytoprotect)
COc1cccc(OCCNC(=O)CSc2ccc(C(F)(F)F)cc2[N+](=O)[O-])c1	ALDH1A1 inh 31.6µM
Cn1nnnc1SC1CC(=O)N(c2ccccc2)C1=O (configuration not stated)	ALDH1A1 inh 1.58µM, HTT aggregate inconclusive (no result: HPGD inh, PNC inhibitor)
O=C1C2C3C=CC(C4CC34)C2C(=O)N1/N=C/c1ccc([N+](=O)[O-])o1 (configuration not stated)	ALDH1A1 inh 3.2µM, HTT aggregate inconclusive (no result: HPGD inh, PNC inhibitor)
O=[N+]([O-])c1ccc(N2CCCC2)cc1N1CCCC1	ALDH1A1 inh 14.1µM, CBFb RUNX1 block inconclusive
C=CCN1C(=O)N/C(=C/c2ccc(N3CCOCC3)o2)C1=O	ALDH1A1 inh inconclusive, HTT aggregate 5.01µM (no result: HTT cytoprotect)
CC1CCCN(C(=O)c2ccc(CNc3c(N4CCCCC4)c(=O)c3=O)cc2)C1 (configuration not stated)	HPGD inh 0.282µM, ALDH1A1 inh inconclusive
O=C(COC(=O)c1ccc(NS(=O)(=O)c2ccc3c(c2)OCCO3)cc1)NCC1CCCO1 (configuration not stated)	PNC inhibitor -92
C[C@H]1Cc2c(COc3ccccc3)nc3c(c2CO1)CN(C(=O)c1ccco1)CC3	none (no result: HTT aggregate, PNC inhibitor)
COc1ccc(C)cc1-n1c(C)cc(C=O)c1C	ALDH1A1 inh inconclusive (no result: HPGD inh, PNC inhibitor)
COc1cccc2c(SCC(=O)N/N=C/c3ccc(O)c(O)c3)cc(C)nc12	CBFb RUNX1 block inconclusive, HTT aggregate inconclusive (no result: HPGD inh, HTT cytoprotect, PNC inhibitor)
Cc1sc2nc(SCC(=O)NCc3ccco3)n(C)c(=O)c2c1C	none
